This passage reports inhibition results from ChEMBL document CHEMBL1961873, “Compounds: GSK PKIS; Assays: Nanosyn kinase panel” (2012).

Assay [1] deals with Tyrosine-protein kinase CSK (Homo sapiens) (UniProt P41240). Particulars: at 1 µM.
The target of assay [2] is T1, Discoidin domain-containing receptor 2 (Homo sapiens) (UniProt Q16832).
T1 sequence (whole entry): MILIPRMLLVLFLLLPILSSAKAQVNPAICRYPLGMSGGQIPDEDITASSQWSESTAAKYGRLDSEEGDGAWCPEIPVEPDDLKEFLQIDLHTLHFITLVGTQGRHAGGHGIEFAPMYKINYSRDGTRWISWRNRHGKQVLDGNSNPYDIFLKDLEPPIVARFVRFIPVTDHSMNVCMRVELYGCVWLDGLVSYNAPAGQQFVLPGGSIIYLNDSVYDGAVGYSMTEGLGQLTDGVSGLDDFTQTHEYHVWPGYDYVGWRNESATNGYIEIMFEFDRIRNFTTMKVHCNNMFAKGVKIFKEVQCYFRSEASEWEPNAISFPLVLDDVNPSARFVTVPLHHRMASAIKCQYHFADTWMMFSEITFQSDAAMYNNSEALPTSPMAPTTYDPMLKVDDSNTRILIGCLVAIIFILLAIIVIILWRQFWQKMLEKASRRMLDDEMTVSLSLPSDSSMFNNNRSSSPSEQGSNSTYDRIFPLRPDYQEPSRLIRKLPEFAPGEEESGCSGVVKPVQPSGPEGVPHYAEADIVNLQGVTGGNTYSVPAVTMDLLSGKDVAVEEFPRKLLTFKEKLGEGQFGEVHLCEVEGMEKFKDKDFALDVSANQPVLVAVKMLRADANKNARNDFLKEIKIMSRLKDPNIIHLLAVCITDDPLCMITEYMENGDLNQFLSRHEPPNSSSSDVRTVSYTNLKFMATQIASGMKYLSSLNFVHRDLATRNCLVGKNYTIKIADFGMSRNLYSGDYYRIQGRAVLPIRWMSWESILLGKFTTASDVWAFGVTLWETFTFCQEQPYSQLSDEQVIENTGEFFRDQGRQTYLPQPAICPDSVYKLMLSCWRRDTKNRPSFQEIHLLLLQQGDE
Particulars: at 0.1 µM.

In assay [3] the target is T1, Discoidin domain-containing receptor 2 (Homo sapiens). Particulars: at 1 µM.
Assay [4] has as its target Epidermal growth factor receptor (Homo sapiens) (UniProt P00533). Conditions: at 0.1 µM.
For assay [5] the target is unchanged. Particulars: at 1 µM.
Assay [6] concerns Epidermal growth factor receptor (Homo sapiens), P00533 [L858R]. Particulars: at 0.1 µM.
Assay [7] has the same test system. Conditions: at 1 µM.
Assay [8] relates to Epidermal growth factor receptor (Homo sapiens), P00533 [L861Q]. Conditions: at 0.1 µM.
The test system is the same in assay [9]. Particulars: at 1 µM.
Assay [10] deals with Epidermal growth factor receptor (Homo sapiens), P00533 [T790M]. Particulars: at 0.1 µM.
Assay [11] has the same test system. Conditions: at 1 µM.
For assay [12], the system named is Epidermal growth factor receptor (Homo sapiens), P00533 [L858R,T790M]. Particulars: at 0.1 µM.
The test system is the same in assay [13]. Particulars: at 1 µM.
In assay [14] the target is Ephrin type-A receptor 2 (Homo sapiens) (UniProt P29317). Particulars: at 0.1 µM.
Assay [15] has the same target. Particulars: at 1 µM.
In assay [16] the target is T2, Ephrin type-A receptor 3 (Homo sapiens) (UniProt P29320).
T2 sequence (whole entry): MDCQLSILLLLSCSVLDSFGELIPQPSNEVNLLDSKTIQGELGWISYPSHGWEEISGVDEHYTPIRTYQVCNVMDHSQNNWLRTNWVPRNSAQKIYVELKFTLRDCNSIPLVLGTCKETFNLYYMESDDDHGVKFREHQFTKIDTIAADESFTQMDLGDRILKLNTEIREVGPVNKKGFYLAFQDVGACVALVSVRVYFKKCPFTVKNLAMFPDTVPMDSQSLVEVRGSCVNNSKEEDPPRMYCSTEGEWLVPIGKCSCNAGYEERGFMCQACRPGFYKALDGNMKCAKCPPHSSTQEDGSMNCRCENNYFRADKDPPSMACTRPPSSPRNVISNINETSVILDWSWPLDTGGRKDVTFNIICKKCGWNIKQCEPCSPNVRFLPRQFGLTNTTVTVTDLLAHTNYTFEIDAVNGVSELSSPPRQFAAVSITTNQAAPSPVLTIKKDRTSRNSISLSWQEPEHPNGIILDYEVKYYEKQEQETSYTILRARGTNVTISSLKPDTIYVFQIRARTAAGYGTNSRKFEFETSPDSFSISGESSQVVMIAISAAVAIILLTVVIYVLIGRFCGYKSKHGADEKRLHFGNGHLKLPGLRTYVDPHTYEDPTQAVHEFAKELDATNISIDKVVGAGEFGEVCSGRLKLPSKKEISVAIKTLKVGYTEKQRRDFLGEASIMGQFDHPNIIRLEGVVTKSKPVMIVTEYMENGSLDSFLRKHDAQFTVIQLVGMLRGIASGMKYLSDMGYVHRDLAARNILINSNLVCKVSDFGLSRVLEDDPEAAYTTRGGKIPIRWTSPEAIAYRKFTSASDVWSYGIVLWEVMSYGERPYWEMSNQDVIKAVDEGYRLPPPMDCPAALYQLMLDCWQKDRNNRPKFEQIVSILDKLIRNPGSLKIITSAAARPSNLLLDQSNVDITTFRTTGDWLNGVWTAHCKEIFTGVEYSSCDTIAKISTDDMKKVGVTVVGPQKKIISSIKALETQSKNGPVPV
Particulars: at 0.1 µM.

Assay [17] deals with T2, Ephrin type-A receptor 3 (Homo sapiens). Conditions: at 1 µM.
The target in assay [18] is Ephrin type-A receptor 4 (Homo sapiens) (UniProt P54764). Particulars: at 0.1 µM.
Assay [19] has the same target. Conditions: at 1 µM.
Assay [20] deals with T3, Ephrin type-B receptor 2 (Homo sapiens) (UniProt P29323).
T3 sequence (whole entry): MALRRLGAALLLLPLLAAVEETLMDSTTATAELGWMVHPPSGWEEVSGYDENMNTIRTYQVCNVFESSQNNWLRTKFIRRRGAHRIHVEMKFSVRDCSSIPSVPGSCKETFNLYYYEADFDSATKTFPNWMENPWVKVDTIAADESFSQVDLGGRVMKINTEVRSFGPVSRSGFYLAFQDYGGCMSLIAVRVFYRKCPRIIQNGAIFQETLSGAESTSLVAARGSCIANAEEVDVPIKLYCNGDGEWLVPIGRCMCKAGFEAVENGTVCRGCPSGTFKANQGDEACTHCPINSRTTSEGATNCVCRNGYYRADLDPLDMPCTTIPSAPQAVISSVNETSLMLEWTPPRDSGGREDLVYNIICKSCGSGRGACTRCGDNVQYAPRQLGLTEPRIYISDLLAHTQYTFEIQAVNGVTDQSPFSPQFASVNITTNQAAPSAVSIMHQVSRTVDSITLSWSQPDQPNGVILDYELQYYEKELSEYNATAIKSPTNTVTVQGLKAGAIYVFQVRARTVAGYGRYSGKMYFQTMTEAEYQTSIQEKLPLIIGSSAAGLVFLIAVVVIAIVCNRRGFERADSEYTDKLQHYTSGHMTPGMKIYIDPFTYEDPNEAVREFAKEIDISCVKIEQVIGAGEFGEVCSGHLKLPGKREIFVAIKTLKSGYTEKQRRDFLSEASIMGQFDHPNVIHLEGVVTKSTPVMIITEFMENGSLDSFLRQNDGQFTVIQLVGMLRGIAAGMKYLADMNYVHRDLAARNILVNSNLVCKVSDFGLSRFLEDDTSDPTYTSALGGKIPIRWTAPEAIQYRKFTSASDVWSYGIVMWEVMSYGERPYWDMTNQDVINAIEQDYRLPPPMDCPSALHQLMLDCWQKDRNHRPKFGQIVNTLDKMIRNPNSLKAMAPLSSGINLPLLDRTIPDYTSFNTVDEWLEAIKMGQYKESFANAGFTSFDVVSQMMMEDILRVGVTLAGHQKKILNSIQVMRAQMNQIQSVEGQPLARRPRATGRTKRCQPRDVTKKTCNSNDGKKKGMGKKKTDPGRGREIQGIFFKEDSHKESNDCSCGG
Particulars: at 0.1 µM.

Chain of Ephrin type-A receptor 2 (Homo sapiens) (P29317 whole entry): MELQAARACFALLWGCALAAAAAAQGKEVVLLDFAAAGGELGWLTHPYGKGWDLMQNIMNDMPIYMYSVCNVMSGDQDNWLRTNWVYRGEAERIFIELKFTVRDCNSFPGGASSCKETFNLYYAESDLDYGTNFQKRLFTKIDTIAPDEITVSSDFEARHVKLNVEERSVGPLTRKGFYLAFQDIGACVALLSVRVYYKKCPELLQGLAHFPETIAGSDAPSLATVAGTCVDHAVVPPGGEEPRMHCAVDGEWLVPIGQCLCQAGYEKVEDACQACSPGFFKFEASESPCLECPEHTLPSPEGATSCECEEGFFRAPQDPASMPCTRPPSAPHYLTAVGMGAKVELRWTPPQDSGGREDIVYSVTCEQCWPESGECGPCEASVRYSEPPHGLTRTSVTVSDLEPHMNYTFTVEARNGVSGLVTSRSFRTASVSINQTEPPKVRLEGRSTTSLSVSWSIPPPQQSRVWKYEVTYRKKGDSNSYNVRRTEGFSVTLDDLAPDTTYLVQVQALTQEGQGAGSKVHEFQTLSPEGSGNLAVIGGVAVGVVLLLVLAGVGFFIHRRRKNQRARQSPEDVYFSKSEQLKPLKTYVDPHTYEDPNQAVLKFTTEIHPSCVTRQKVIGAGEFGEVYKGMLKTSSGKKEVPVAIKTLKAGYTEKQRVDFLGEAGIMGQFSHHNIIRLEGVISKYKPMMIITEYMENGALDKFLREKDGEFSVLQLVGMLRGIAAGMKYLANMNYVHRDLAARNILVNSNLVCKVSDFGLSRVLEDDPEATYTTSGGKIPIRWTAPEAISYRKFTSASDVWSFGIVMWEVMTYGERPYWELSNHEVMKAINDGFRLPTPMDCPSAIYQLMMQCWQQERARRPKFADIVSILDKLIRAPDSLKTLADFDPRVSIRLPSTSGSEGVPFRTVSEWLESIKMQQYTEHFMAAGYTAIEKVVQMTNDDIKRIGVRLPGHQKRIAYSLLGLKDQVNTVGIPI
Chain of Epidermal growth factor receptor (Homo sapiens) (P00533 whole entry): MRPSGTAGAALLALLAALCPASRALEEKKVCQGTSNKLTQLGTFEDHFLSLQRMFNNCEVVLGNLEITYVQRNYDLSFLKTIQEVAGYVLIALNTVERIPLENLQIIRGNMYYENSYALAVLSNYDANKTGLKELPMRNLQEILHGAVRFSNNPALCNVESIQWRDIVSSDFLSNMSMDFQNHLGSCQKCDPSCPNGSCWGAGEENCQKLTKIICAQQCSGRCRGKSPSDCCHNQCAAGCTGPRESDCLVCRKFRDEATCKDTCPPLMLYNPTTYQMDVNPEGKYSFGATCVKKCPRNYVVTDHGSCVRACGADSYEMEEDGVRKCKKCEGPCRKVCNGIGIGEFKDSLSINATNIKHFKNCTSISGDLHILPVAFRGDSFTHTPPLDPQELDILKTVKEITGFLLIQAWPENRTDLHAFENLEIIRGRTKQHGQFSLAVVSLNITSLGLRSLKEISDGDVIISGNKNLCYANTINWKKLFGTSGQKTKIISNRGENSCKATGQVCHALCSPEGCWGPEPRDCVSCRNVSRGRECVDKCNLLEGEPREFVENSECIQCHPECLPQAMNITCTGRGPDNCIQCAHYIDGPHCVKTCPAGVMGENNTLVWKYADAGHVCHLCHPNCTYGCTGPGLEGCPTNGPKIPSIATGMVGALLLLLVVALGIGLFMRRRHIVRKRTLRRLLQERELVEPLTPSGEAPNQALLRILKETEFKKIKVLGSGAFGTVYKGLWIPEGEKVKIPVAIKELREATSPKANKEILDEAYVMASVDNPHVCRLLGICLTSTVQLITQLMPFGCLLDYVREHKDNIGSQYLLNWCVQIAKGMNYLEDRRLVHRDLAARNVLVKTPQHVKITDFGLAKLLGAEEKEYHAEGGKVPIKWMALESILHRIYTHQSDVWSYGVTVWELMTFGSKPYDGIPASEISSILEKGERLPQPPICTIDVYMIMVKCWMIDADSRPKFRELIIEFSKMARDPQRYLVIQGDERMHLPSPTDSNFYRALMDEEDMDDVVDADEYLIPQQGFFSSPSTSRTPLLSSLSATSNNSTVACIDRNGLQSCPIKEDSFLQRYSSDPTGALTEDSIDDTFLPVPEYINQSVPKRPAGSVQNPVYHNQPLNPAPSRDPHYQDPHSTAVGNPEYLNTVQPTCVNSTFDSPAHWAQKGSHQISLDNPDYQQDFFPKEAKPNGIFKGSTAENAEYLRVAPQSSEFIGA
Chain of Epidermal growth factor receptor (Homo sapiens), P00533 [L858R] (P00533 whole entry L858R): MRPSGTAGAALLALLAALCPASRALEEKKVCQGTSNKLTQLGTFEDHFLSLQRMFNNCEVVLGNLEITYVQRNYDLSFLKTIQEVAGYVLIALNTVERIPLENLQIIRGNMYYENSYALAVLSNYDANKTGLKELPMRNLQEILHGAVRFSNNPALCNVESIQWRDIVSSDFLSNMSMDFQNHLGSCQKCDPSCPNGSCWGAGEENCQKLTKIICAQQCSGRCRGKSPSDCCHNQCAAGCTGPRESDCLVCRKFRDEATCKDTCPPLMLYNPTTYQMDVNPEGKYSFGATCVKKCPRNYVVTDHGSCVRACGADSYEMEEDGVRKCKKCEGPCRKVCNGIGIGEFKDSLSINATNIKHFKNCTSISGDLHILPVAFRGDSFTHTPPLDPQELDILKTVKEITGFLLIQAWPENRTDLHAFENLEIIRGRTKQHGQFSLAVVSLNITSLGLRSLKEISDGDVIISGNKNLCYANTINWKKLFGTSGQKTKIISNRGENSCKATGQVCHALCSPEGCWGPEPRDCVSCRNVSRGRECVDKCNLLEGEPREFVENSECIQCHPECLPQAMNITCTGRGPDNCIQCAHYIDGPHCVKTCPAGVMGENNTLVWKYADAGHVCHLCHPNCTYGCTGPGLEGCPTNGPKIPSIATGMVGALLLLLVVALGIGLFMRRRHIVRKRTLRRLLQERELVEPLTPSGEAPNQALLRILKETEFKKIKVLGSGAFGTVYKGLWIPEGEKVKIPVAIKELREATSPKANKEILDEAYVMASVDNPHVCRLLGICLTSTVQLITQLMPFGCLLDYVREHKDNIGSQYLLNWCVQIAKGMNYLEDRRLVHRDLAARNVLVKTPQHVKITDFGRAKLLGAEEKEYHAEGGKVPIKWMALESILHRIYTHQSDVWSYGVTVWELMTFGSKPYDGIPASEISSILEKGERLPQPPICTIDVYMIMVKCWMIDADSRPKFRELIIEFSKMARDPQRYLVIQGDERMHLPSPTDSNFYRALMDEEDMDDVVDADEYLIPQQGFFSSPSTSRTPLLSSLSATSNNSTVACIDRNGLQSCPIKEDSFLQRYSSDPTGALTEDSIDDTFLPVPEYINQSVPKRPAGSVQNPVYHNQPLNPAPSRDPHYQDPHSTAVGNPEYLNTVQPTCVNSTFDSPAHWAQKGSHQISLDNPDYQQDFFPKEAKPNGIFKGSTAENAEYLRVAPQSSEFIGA
Chain of Tyrosine-protein kinase CSK (Homo sapiens) (P41240 2-450 limits assumed): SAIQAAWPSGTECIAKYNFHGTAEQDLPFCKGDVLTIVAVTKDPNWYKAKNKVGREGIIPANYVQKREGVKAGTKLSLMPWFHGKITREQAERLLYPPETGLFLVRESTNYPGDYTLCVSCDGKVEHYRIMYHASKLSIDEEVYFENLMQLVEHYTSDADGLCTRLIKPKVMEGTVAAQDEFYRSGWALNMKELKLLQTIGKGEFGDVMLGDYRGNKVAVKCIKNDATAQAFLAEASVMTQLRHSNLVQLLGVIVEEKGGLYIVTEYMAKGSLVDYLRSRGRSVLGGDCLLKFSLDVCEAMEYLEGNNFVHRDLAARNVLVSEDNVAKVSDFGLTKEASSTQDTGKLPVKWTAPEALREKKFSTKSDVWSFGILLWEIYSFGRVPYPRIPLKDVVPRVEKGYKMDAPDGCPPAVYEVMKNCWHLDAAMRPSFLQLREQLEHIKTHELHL
Chain of Epidermal growth factor receptor (Homo sapiens), P00533 [T790M] (P00533 whole entry T790M): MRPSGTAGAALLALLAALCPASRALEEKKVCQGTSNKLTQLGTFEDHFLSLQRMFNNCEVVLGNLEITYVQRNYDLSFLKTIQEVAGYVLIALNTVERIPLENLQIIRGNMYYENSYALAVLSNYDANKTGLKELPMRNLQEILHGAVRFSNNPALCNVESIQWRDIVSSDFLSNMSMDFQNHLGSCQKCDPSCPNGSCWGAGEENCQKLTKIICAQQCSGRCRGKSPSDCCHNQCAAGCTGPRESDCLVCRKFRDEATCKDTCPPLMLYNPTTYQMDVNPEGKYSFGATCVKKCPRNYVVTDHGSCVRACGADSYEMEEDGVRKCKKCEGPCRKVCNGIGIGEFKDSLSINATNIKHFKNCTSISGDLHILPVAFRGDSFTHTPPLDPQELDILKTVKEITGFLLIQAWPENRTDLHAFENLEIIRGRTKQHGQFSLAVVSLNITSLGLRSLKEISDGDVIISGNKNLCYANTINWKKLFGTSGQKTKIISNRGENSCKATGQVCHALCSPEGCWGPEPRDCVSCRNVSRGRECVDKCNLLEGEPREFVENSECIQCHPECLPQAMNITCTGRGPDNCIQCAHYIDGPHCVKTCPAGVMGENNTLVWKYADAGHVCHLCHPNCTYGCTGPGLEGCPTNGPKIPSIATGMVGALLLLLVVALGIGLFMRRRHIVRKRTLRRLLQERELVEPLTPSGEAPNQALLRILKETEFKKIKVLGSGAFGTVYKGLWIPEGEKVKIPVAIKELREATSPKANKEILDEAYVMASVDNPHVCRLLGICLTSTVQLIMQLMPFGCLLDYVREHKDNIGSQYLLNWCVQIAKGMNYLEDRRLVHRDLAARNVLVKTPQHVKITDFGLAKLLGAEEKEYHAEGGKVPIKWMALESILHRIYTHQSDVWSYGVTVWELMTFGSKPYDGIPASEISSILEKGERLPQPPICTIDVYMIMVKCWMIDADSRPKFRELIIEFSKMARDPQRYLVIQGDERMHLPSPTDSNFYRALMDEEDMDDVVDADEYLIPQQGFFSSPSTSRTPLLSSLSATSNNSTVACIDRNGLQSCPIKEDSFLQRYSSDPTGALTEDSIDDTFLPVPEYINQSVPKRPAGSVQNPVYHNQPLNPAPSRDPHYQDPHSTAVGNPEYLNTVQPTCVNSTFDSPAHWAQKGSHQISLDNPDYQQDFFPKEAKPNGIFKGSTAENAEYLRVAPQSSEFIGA

Consider `Fc1ccc(-c2ncn(C3CCNCC3)c2-c2ccnc(Oc3ccc(F)c(F)c3)n2)cc1`, for which the inhibition (usually the drop in the measured response relative to a control, in per cent) in [1] was 2.38%; in assay [2] it was 1.67%; in [3], 2.09%; in assay [4], -3.12%; in assay [5] it was -0.79%; in assay [6], 1.05%. In addition, the inhibition came out at 7.57% in assay [7]; 3.65% in [8]; 4.21% in [9]; 1.53% in assay [10]; 1.67% in [11]; 2.65% in assay [12]. Moreover, the inhibition was 1.47% in assay [13]; -2.47% in assay [14]; -2.72% in assay [15]; -1.56% in assay [16]; 0.81% in assay [17]; 6.95% in [18]. The inhibition in assay [19] was 9.68%; in [20], 6.59%.

For `COc1cc(Nc2ncc(-c3ccccc3)o2)cc(OC)c1OC`, the inhibition in [1] was -0.86%; in assay [2], 0.74%; in assay [3] it was 8.58%; in [4], 6.02%; in assay [5], 13.8%; in assay [6] it was -1.09%. Besides, the inhibition in [7] is -0.27%; in assay [8], 0.27%; in assay [9], 0.17%; in [10], 0.05%; in assay [11], 1.16%; in assay [12], -0.28%. Also, the inhibition in assay [13] was -0.54%; in assay [14], -3.3%; in assay [15], -1.26%; in assay [16], -6.76%; in assay [17] it was -5.8%; in assay [18], -7.25%. The results for the inhibition in assay [19] and in assay [20] were 1.47% and -1.44%, respectively.

Take `COc1cc2ncn(-c3cc(OCc4ccccc4C(F)(F)F)c(C(C)=O)s3)c2cc1OC`: the inhibition was 3.13% in assay [1]; 3.54% in [2]; 5.22% in [3]; -0.8% in assay [4]; 1.81% in assay [5]; -2.47% in assay [6]. The inhibition is 3.36% in assay [7]; 1.73% in assay [8]; 0.09% in assay [9]; 2.46% in assay [10]; 0.97% in assay [11]; -1.84% in [12]. The inhibition in assay [13] worked out at 0.68%; in assay [14], 1.98%; in assay [15], 2.23%; in assay [16] it was 1.78%; in assay [17] it was 4.66%; in [18] it was 5.55%. The inhibition in assay [19] worked out at 10.6%; in assay [20], 5.43%.

Take `NCc1ccc(-n2c(-c3nonc3N)nc3cnccc32)cc1`: the inhibition in [1] worked out at 1.46%; in assay [2], 2.78%; in [3] it was 3.01%; in assay [4] it was 1.73%; in assay [5], 1.72%; in assay [6], 3.13%. For the same molecule, the inhibition came to 1.55% in [7]; 2.5% in assay [8]; 2.02% in assay [9]; 3.36% in assay [10]; 3.16% in assay [11]; 4.81% in assay [12]. In addition, the inhibition was 5.05% in assay [13]; 0.49% in [14]; 0.85% in [15]; 7% in assay [16]; 4.64% in assay [17]; 9.54% in assay [18]. Moreover, the results for the inhibition in assay [19] and in assay [20] were 5.62% and 6.63%, respectively.

With `COc1cccc(-n2cnc3c(N/N=C/c4ccncc4)ncnc32)c1`, the inhibition in assay [1] was 7.17%; in assay [2], -0.19%; in [3], 1.99%; in assay [4], 2.02%; in assay [5], 8.31%; in [6], 5.72%. In addition, the inhibition in assay [7] was 30.8%; in assay [8], 1.61%; in [9] it was 10.6%; in assay [10], -0.92%; in assay [11] it was 5.78%; in assay [12] it was -1.35%. The inhibition in [13] is 6.65%; in assay [14], -0.82%; in [15], 0.55%; in [16], -3.39%; in assay [17], -0.79%; in assay [18], 3.18%. Further, the inhibition in assay [19] worked out at 25.6%; in assay [20] it was 2.42%.

In the case of `CS(=O)(=O)CCNCc1ccc(-c2ccc3ncnc(Nc4ccc(OCc5ccccc5)c(Br)c4)c3c2)o1`, the inhibition in assay [1] was 4.59%; in [2], 1.43%; in assay [3], 1.04%; in [4], 69.5%; in assay [5] it was 81.6%; in [6], 49.3%. Also, the inhibition in [7] is 91.2%; in assay [8], 48.1%; in [9] it was 83.7%; in assay [10], 4.96%; in assay [11], 15.8%; in assay [12] it was 1.22%. Besides, the inhibition is -0.73% in assay [13]; -1.09% in [14]; -2.25% in assay [15]; 1.29% in assay [16]; 1.45% in assay [17]; 7% in assay [18]. The inhibition in [19] came to 10.9%; in [20], 7.88%.
